Assay outcomes deposited in PubChem BioAssay by The Scripps Research Institute Molecular Screening Center.
Rows were chosen to be rich in hits. Some 2.8% of all compounds tested hit in one or more screens of this group.
Fam108B inh – blocks mouse Fam108B hydrolase in RBBP9 counter-screen; 300,000 tested, 0.33% active; recombinant Fam108B, FP-Rh probe fluorescence polarization; AID 1947; inhibition, % at 9.51 µM;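 active means inhibition above the screen mean inhibition plus 3 SD, computed separately per campaign, cut at about 18% in these data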;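 further: inhibitors lower polarization as less probe binds the enzyme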
PAFAH1B3 FP inh – blocks human PAF acetylhydrolase 1B catalytic subunit 3. Q15102. recombinant PAFAH1B3, FP-rhodamine probe, fluorescence polarization. inhibition, % at 3.39 µM. 340,000 tested, 0.28% active. AID 492972;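 active means inhibition above the screen-wide average of all tested compounds plus 3 SD, cut at about 25% in these data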;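 further: 0% = enzyme with DMSO only and 100% = wells lacking PAFAH1B3 protein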
PME-1 inh – PME-1 (human) inhibition; Q9Y570; recombinant PME-1, FP-Rh probe fluorescence polarization; inhibition, % at 5.9 µM; 320,000 tested, 0.53% active;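 active means inhibition above the campaign mean of all compounds plus 3 SD, cut at about 26% in these data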;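 further: competitive labeling of PME-1 active site by serine hydrolase directed probe; 0% = PME-1 with DMSO and 100% = wells lacking PME-1 enzyme; inhibitors block probe labeling so polarization falls and inhibition rises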
pPAFAH inh – pPAFAH (human) enzyme inhibition; Q13093; recombinant pPAFAH, FP-rhodamine probe fluorescence polarization; inhibition, % at 3.39 µM; 330,000 tested, 1.5% active; AID 463082;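 active means inhibition above the mean inhibition across the screen plus 3 SD, cut at about 25% in these data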;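 further: inhibitors block binding of the rhodamine activity-based probe so polarization drops; 0% = enzyme with DMSO and 100% = wells lacking pPAFAH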
Target sequence (Q13093 whole entry, looked up): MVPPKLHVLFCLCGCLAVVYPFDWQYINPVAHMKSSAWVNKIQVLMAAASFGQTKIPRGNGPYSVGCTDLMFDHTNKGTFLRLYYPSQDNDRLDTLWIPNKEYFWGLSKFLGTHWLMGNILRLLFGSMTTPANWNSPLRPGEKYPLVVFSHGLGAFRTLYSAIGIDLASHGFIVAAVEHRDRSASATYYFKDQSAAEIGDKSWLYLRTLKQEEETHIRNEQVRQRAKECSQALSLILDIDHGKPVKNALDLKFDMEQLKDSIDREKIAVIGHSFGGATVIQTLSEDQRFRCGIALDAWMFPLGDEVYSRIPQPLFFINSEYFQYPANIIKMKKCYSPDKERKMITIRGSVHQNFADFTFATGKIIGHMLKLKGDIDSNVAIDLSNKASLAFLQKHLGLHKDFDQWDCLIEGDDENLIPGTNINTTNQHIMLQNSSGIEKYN
PAFAH1B2 inh – inhibitors of human PAFAH1B2; recombinant PAFAH1B2, FP-rhodamine activity probe, fluorescence polarization; inhibition, % at 3.39 µM; 340,000 tested, 1.2% active;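 active means inhibition above the mean of all tested compounds plus 3 SD, cut at about 24% in these data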;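 further: 0% = enzyme with DMSO and 100% = wells lacking PAFAH1B2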
PAFAH2 FP inh – PAFAH2 (human) inhibition; 340,000 tested, 0.99% active; inhibition, % at 3.39 µM; Q99487; recombinant PAFAH2, FP-rhodamine activity probe, fluorescence polarization;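 active means inhibition above the mean over all tested compounds plus 3 SD, cut at about 30% in these data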;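 further: inhibitors block probe labeling of enzyme so polarization drops; 0% = enzyme with DMSO and 100% = wells lacking PAFAH2 protein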
Numbers without * were called inactive.

Results for COc1ccccc1Nc1nc2ccccc2n1C ?
Fam108B inh: 1; PAFAH1B3 FP inh: 0; PME-1 inh: 4; pPAFAH inh: 28*; PAFAH1B2 inh: -1; PAFAH2 FP inh: 3

Results for Cc1ccc(SCCNC(=O)c2ccccc2)cc1 ?
Fam108B inh: 2; PAFAH1B3 FP inh: 9; PME-1 inh: 3; pPAFAH inh: 2; PAFAH1B2 inh: 27*; PAFAH2 FP inh: 8

What do the screens show for `CCOc1ccc(OCCOC(=O)CN2C(=O)NC3(CCCC3)C2=O)cc1`?
Fam108B inh: -1; PAFAH1B3 FP inh: 6; PME-1 inh: 4; pPAFAH inh: 6; PAFAH1B2 inh: -1; PAFAH2 FP inh: 0

How did O=C1NN(c2ccccc2)C(=O)/C1=C\c1cccc(OC(=O)c2cccs2)c1 do in these assays?
Fam108B inh: 4; PAFAH1B3 FP inh: 7; PME-1 inh: 9; pPAFAH inh: 14; PAFAH1B2 inh: 19; PAFAH2 FP inh: 27

How did O=C(COC(=O)c1cccc(-n2cnnn2)c1)c1ccccc1 do in these assays?
Fam108B inh: 0; PAFAH1B3 FP inh: 2; PME-1 inh: 0; pPAFAH inh: 7; PAFAH1B2 inh: -3; PAFAH2 FP inh: 2

How did Cc1ccc(S(=O)(=O)Nc2ccc(O)c(Sc3ncn[nH]3)c2)cc1 do in these assays?
Fam108B inh: -3; PAFAH1B3 FP inh: 9; PME-1 inh: 3; pPAFAH inh: 0; PAFAH1B2 inh: 8; PAFAH2 FP inh: 8

What do the screens show for `O=C1NN(c2ccc(Cl)c(Cl)c2)C(=O)/C1=C/c1cccc(OC(=O)c2cccs2)c1`?
Fam108B inh: 4; PME-1 inh: 37*; pPAFAH inh: 57*

What do the screens show for `CC(C)(C)OC(=O)C[C@H]1C/C=C\C[C@@H](CC(=O)NCCO)C(=O)N2CCC[C@H]2COC1=O`?
PAFAH1B3 FP inh: 4; pPAFAH inh: 1; PAFAH1B2 inh: 3; PAFAH2 FP inh: 9

What do the screens show for `CCOc1ccc(OCCC(=O)OCC(=O)Nc2ccc(Cl)cn2)cc1`?
Fam108B inh: -5; PAFAH1B3 FP inh: 2; PME-1 inh: -1; pPAFAH inh: 25*; PAFAH1B2 inh: 2; PAFAH2 FP inh: 1

Results for COc1cccc(NC(=O)Nc2cc(C(=O)O)ccc2N2CC3CC(C2)c2cccc(=O)n2C3)c1 (stereo not drawn) ?
Fam108B inh: 1; PAFAH1B3 FP inh: 8; PME-1 inh: -3; pPAFAH inh: 34*; PAFAH1B2 inh: 7; PAFAH2 FP inh: 8

What do the screens show for `O=C(COc1ccc(S(=O)(=O)Nc2ccccc2)cc1)N1CCOCC1`?
Fam108B inh: 1; PAFAH1B3 FP inh: 3; PME-1 inh: -4; pPAFAH inh: 27*; PAFAH1B2 inh: -2; PAFAH2 FP inh: 5

What do the screens show for `CCC(=O)NC(c1cccs1)c1cc([N+](=O)[O-])c2cccnc2c1O` (stereo not drawn)?
Fam108B inh: 10; PAFAH1B3 FP inh: 0; PME-1 inh: 27*; pPAFAH inh: 23; PAFAH1B2 inh: 2; PAFAH2 FP inh: 10

How did COc1ccc(Nc2nc(N)c(C(=O)c3ccc(OC)cc3)s2)cc1 do in these assays?
Fam108B inh: 13; PAFAH1B3 FP inh: -19; PME-1 inh: 23; pPAFAH inh: 26*; PAFAH1B2 inh: 6; PAFAH2 FP inh: 6

How did O=C(NNC(=O)C1CCN(S(=O)(=O)c2ccc(Cl)cc2)CC1)c1ccccc1 do in these assays?
Fam108B inh: 3; PAFAH1B3 FP inh: -3; PME-1 inh: 2; pPAFAH inh: -1; PAFAH1B2 inh: 34*; PAFAH2 FP inh: 8

How did CCOc1ccc(Br)cc1C1=NN(C(C)=O)C(c2ccc([N+](=O)[O-])s2)O1 (stereo not drawn) do in these assays?
PAFAH1B3 FP inh: 17; PAFAH1B2 inh: 10; PAFAH2 FP inh: 39*

What do the screens show for `N#Cc1ccccc1NC(=O)CSc1nnc(-c2ccc(F)cc2)n1-c1ccccc1`?
PAFAH1B3 FP inh: 0; PAFAH1B2 inh: 26*; PAFAH2 FP inh: -4

Results for CCC(NC(=O)c1cc(COc2cncc(Cl)c2)on1)c1ccc(C)cc1 (stereo not drawn) ?
Fam108B inh: 2; PAFAH1B3 FP inh: 1; PME-1 inh: -3; pPAFAH inh: 5; PAFAH1B2 inh: 28*; PAFAH2 FP inh: -3
